# Bioassay records as filed in PubChem.
# Hits are enriched below; roughly 7.9% of the tested compounds scored in any of these assays.
# FMDV inh: foot and mouth disease virus antiviral activity | FMDV antiviral cell-based qHTS | Potency, µM (doses to about 57.9 µM), for inactives: top-dose activity change, negative = inhibition, hits mostly inhibitors | 1.2% of 410,000 active | AID 1159524; calls by dose curve; tested in HEK293T cells; note: read-out not given here; potency is the fitted concentration of half-maximal effect; nearly all actives have a fitted effect of over 45% in size
# Marburg entry inh: inhibitors of Marburg virus binding or cell entry | Marburg virus pseudotyped entry inhibition, cell reporter | AID 540276 | 1.8% of 300,000 active | Potency, µM (highest dose often 37.8 µM), for inactives: at the top dose activity change, negative = inhibition, hits mostly inhibitors; calls by dose curve; tested in HEK293 cells; note: potency is the fitted concentration of half-maximal effect
# LASV entry inh: Lassa virus entry inhibition; Lassa virus pseudotype entry inhibition, cell reporter; Potency, µM (top dose mostly 37.9 µM), for the others: at the top dose activity change, negative = inhibition, most hits filed as inhibitors; 1.2% of 300,000 active; calls by dose curve; tested in HEK293 cells; note: potency is the fitted concentration of half-maximal effect; nearly all actives have a fitted effect of over 50% in size
# HCMV antiviral: human cytomegalovirus inhibition. AID 1259415. activity change, negative = inhibition, % at 57.5 µM. 4.5% of 410,000 active. HFF cells, HCMV-luciferase reporter, 72 h; stronger effect = lower value; in the data active = activity change below about -60%; inconclusive = no clear call, values can overlap the other calls; inactive = above about -39%
#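 Screen run at 2 compound doses on HFFs infected with reporter HCMV, MOI 1 PFU/cell. Luciferase activity from cell lysates at 72 h post infection gave inhibition relative to buffer-only and Salinomycin wells.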
# HCV inhibitor: HCV inhibition | Huh7.5.1 HCVcc-Cre infection, luciferase reporter, 44 h | Potency, µM (titrated, usually from 41.8 µM), for the others: at the top dose activity change, negative = inhibition, hits mostly inhibitors | 3.4% of 340,000 active | AID 651820; active = well fitted inhibition curve with a large enough effect; inconclusive = small, poorly fitted or top-dose-only effect, or another doubt; inactive = no such curve, though single readings can be large or run the other way; note: potency is the fitted concentration of half-maximal effect
#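 Luciferase read-out (15 sec integration) after a 15 min room-temperature substrate step quantifies HCVcc-Cre infection. Cells, 1,000 per well, had compound added 4 h post-plating, then virus at ~0.5 moi, and were cultured 44 h.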
# The depositor's hits bear a star; u = inconclusive; x = no result given; + = active, no number; ! = a repeat was not active; [ ] = dose if it differs, or a comment. % is set by controls: 0 for no effect and ±100 for the full control effect.
SMILES,FMDV inh,Marburg entry inh,LASV entry inh,HCMV antiviral,HCV inhibitor
Cc1ccc(N(C(=O)c2csnn2)C(C(=O)NCc2ccccc2)c2cccnc2)cc1 (stereo not given),-4.1%,-1.1%[46.1 µM],-0.4%[46.1 µM],-10.1,-6.6%
CCN(CC(=O)Nc1ccccc1C(F)(F)F)C(=O)C1=COCCO1,4.6%,-17.7%,u,-8.8,17.7%
COC(=O)C1CCN(C(=O)COc2ccc(N(C)S(=O)(=O)c3ccc(C)cc3)cc2)CC1,-6.7%,28.6%,5.5%,5.8,9.5%
Cc1ccccc1CN1C(=O)c2ccccc2S(=O)c2ccc(C(=O)NCc3ccc4c(c3)OCO4)cc21 (stereo not given),0.0%,1.6%[46.1 µM],-11.5%[46.1 µM],-15.5,x
Cc1ccc(C)c(CSc2ccc3nnc(-c4ccccn4)n3n2)c1,22.4µM*,u,u,-22.2,u
Cc1ccc2nc(Cl)c3cc(C(=O)NCCCN4CCCC4)sc3c2c1,-1.8%,10µM*,-18.4%[46.1 µM],-34.6,8.91µM*
O=C(O)C(Cc1ccc(OS(=O)(=O)Cc2ccccc2)cc1)NS(=O)(=O)Cc1ccccc1 (stereo not given),-2.1%,7.5%[46.1 µM],-0.6%[46.1 µM],-60.2*,6.5%
CC(=O)c1ccc(OCc2cc(C(=O)N3CCN(c4ccccc4)CC3C)no2)cc1 (stereo not given),-7.5%,x,x,-0.3,22.4µM*
Cn1cc(C(=O)NCc2ccccc2)c2ccccc21,-0.4%,u,-28.7%[46.1 µM],-4.4,-10.7%
O=C(NC(c1ccccc1)c1ccc2ccccc2n1)C1CCN(CCOc2ccc(Cl)cc2)CC1 (stereo not given),31.6µM*,x,x,-10.7,x
Cc1ccc(C23CC4CC(CC(NC(=O)N5CCN(C)CC5)(C4)C2)C3)cc1,-29.5%,u,u,-5.9,12.6µM*
Cc1ccc(CNC(=O)CCn2cnc3ccccc3c2=O)cc1,-24.2%,x,-27.7%[46.1 µM],13.8,x
COc1ccc2c(C#N)c3ccccn3c2c1,19.8%,x,x,u,3.16µM*
COc1ccc2oc(C(=O)NCc3cc(OC)c(OC)cc3OC)c(C)c2c1,u,u,-21.2%,-27.0,15.8µM*
Cc1nc2sccn2c1CN1CCOc2ccc(CN3CCN(c4ccc(F)cc4)CC3)cc2C1,8.91µM*,x,x,x,x
Cc1cc(NS(=O)(=O)c2ccc(NC(=O)COc3cc(C)c(Br)cc3C(C)C)cc2)no1,-3.7%,8.4%[46.1 µM],u,-5.4,x
COc1ccccc1CN(C(=O)c1cnccn1)C(C(=O)NC1CCCCC1)c1cc(OC)c(OC)c(OC)c1 (stereo not given),-1.0%,-1.3%[46.1 µM],-2.5%[46.1 µM],-26.7,-1.1%
COc1cc(C)ccc1NC(=O)Cc1csc(NC(=O)Nc2ccccc2OC)n1,u,u,u,-10.1,8.91µM*
CCOC(=O)N1CCc2c(sc(NC(=O)C3COc4ccccc4O3)c2C(N)=O)C1 (stereo not given),39.8µM*,x,x,-96.6*,15.8µM*
Cc1noc(/C=C/N(C)C)c1S(=O)(=O)N1CCN(c2ccc(F)cc2)CC1,-10.2%,x,x,-62.1*,-6.8%
Cc1ccc(/C=C(\C#N)C(=O)NCC2CCCO2)o1 (stereo not given),30.4%,17.9%,9.7%,u,2.8%
O=C(NC[C@@H]1CCCO1)c1cccc2c1C(=O)c1ccc(N3CCOCC3)cc1S2(=O)=O,-20.6%,x,x,-2.7,18.9%
COc1ccc(C(=O)NCCn2cc(SCC(=O)Nc3ccc4c(c3)OCCO4)c3ccccc32)cc1,-11.9%,u,u,-13.2,x
CCOC(=O)c1c(-c2ccccc2)oc2ccc(N(C(C)=O)S(=O)(=O)c3ccc(CC)cc3)cc12,-10.2%,u,u,0.4,x
CCOC(=O)C(C(C)=O)c1c(Br)c(O)c(O)c2c(C(=O)c3ccc(C)cc3)coc12 (stereo not given),-29.1%,2.31µM*!,-94.2%[14.3 µM],-96.1*,x
SMILES,FMDV inh,Marburg entry inh,LASV entry inh,HCMV antiviral,HCV inhibitor
COc1ccc2c(c1)CO[C@H]([C@H](O)COC(C)=O)[C@H]2C=Cc1ccccc1,x,-2.1%[14.2 µM],x,x,x
CS(=O)(=O)N1CCc2cc(C(=O)N3CCCC3)ccc21,-4.9%,-21.8%[46.1 µM],-5.6%[46.1 µM],20.2,16.3%
Cc1cnc(C(=O)OCC(=O)NC(C)c2ccccc2)cn1 (stereo not given),-0.6%,x,x,-7.4,13.2%
COc1ccc(CNC(=O)C[C@H]2C[C@H](C(=O)N3CCCCC3)[C@@]3(C)c4[nH]c5ccc(Cl)cc5c4CCN3C2=O)cc1OC,-28.0%,1.9%,x,-24.3,14.1µM*
CCc1ccc(-c2nc(C(N)=O)c3[nH]c(=O)n(-c4ccccc4OC)c3n2)cc1,u,x,x,-98.3*,u
COC(=O)[C@]12CCCCC=C1N(Cc1ccc3c(c1)OCO3)C(=O)[C@H](CC(=O)N1CCCCC1)C2,-6.3%,x,x,-69.7*,x
N#C/C(=C\C1CC=CCC1)c1nc2ccccc2[nH]1 (stereo not given),u,u,u,-82.3*,u
COc1ccc(C2=NOC(Cn3c(Cc4ccc(Cl)cc4)nc4c3c(=O)n(C)c(=O)n4C)C2)cc1 (stereo not given),-20.2%,-7.9%,-1.9%,-9.3,1.41µM*
Cc1ccc(C(=O)C2CCNCC2)cc1,11.5%,-38.4%,24.5%,39.3,7.8%
CCN(c1ccccc1)S(=O)(=O)c1ccc(Oc2ccccc2)c(N)c1,u,u,u,-36.6,u
CCOc1cc(N(CC)CC)ccc1/C=C(/C#N)c1nc2ccccc2[nH]1,-24.4%,13µM*,-15.5%,-24.0,2.51µM*
C/C(=N/NC(=O)C(C)n1nc(C)c([N+](=O)[O-])c1C)c1ccc(OCC(N)=O)cc1 (stereo not given),-22.2%,9.2%[46.1 µM],0.5%[46.1 µM],0.7,-16.4%
c1ccc(Cn2cnc3ccccc32)cc1,x,u,u,14.1,u
C=CCN(c1ccccc1Cl)S(=O)(=O)c1cccc(C(=O)NCCc2ccc(OC)cc2)c1,-28.2%,u,11.6µM*,-65.1*,u
CCn1c(NCc2cccc(OC)c2OC)nc2ccccc21,42.0%,1.4%,5.3%,26.8,0.0%
O=C(OCn1nnc2ccccc2c1=O)c1cn(-c2ccccc2)nc1-c1cccnc1,u,-19.6%,2.6%,-30.4,10µM*
Cc1cc(S(=O)(=O)NCCc2ccccc2)c(C)s1,66.1%,7.1%,-3.4%,-97.5*,u
Cc1ccc(NC(=O)CCNS(=O)(=O)c2ccc3[nH]c(=O)oc3c2)cc1F,19.3%,6.8%[46.1 µM],4.5%[46.1 µM],-17.0,8.8%
N#C/C(=C(/O)COC(=O)CCC1CCCCC1)c1nc2ccccc2[nH]1,u,u,u,-68.8*,12.3%
O=C(NCc1ccco1)c1ccc(Cn2cc([N+](=O)[O-])cn2)o1,7.7%,5.6%,0.5%,20.4,5.3%
O=C(Nc1ccccc1Cl)N1CCN(c2ccc3nnc(-c4ccc(F)cc4)n3n2)CC1,u,-17.2%,-23.2%,4.4,u
Cc1ccc(-n2ncc3c2ncn2c(C)nnc32)cc1C,x,-10.3%,-12.4%,-66.8*,1.0%
Cc1ccc(C)c(NC(=O)Cn2cc(C(=O)c3ccco3)c3ccccc32)c1,-25.2%,-22.3%[46.1 µM],-29.7%[46.1 µM],-33.8,x
O=C(CN1CCCC1c1cccs1)Nc1cc(S(=O)(=O)N2CCCC2)ccc1Cl (stereo not given),-20.9%,-5.8%[46.1 µM],u,2.7,u
O=C(NCCc1ccccc1)c1oc2ccccc2c1COc1ccccc1,17.0%,u,8.7%,25.1,u
